Assay outcomes (PubChem BioAssay)
Most compounds without a hit are left out; they make up all but 6.3% or so of the library.
Autofluor 339: intrinsic fluorescence of library compounds, ex339/em460 – biochemical, MLSMR library, data from DPM-DC assay, artefact control, profiling panel; compound autofluorescence, ex339/em460 nm, NADH buffer; stronger effect = higher value; 1 = no-compound wells, NADH background; fluorescence fold increase at 10 µM; 5.5% of 65,000 active; AID 709;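 active = at 10 µM, mean starting fluorescence two-fold or more over control wells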;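 note: signal is the first read of a kinetic run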
Abs 340nm: compound absorbs light at 340 nm; compound absorbance at 340 nm, fold over control; fold change at 10 µM; 65,000 tested, under 10 active; AID 708;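 active = at 10 µM dose, initial 340 nm absorbance at least 2 fold that of control wells; inactive = change under 2 fold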;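 note: initial absorbance extrapolated from kinetic A340 decline of NADH oxidation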
MK inhibit: inhibitors of Streptococcus pneumoniae mevalonate kinase; 0.48% of 65,000 active; inhibition, % at 10 µM; purified MK, PK/LDH-coupled NADH absorbance 340 nm;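 active = ranked among the strongest by inhibition in the single 10 µM screen, a fixed top-ranked set picked for dose follow-up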
NADH coupling: inhibitors of enzymes used to reach an NAD/NADH endpoint; coupled PK/LDH NADH assays, four targets; IC50, µM (series often up to 10 µM), for the others: at the highest dose inhibition; 0.02% of 65,000 active; AID 774;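 active = single-dose screening hits from any of four coupled enzyme assays that gave an IC50 when retested across doses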;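 note: the DPM-DC format reads NADH fluorescence rather than 340 nm absorbance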
PMK inhibit: blocks S. pneumoniae phosphomevalonate kinase; inhibition, % at 10 µM; purified PMK, PK/LDH-coupled NADH absorbance 340 nm; 0.49% of 65,000 active;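 active = top-ranked compounds by inhibition in the single 10 µM screen, taking a fixed number of the strongest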;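 note: 0% = full reaction with DMSO carrier and 100% = background rate without enzyme reaction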
DPM-DC inhibit: S. pneumoniae DPM-DC inhibition. calls only at 10 µM. 0.49% of 65,000 active. purified DPM-DC, PK/LDH coupled NADH fluorescence;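 active = the 320 compounds with the highest percent inhibition in the single-dose primary screen, excluding strongly autofluorescent ones, cut at about 32% in these data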;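 note: kinetic rate of NADH fluorescence loss reporting ADP formed by the decarboxylase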
The depositor's hits bear a star; i = inactive; x = no result given; + = active, no number; [ ] = dose if it differs, or a comment.

SMILES | Autofluor 339 | Abs 340nm | MK inhibit | NADH coupling | PMK inhibit | DPM-DC inhibit
CCOc1nc(-c2ccccc2)ccc1-c1noc(-c2ccc(OC)c(OC)c2)n1 | 1.8 | 1 | 4 | 4% | 14 | +[fluoresces]
O=c1c2c(nc3c(-c4cccc5ccccc45)c[nH]n13)CCC2 | 3.6* | 1.1 | 13 | 8% | 2 | x
Cc1ccc(S(=O)(=O)CCC(=O)OCC(=O)Nc2ncc(Cl)cc2Cl)cc1 | 2 | 0.97 | 2 | 5% | 14 | i
Cn1c(=O)c2nc(-c3ccccc3)oc2c2ccccc21 | 5* | 1.1 | 2 | 5% | 8 | x
CCN1CCN(C(=O)CCCCCn2c(=O)[nH]c3cc(C(=O)OC)ccc3c2=O)CC1 | 2.6* | 0.98 | 3 | 10% | 19 | i
CCCCc1cc(=O)oc2cc(C)c(CN3CCCC3)c(O)c12 | 1.2 | 1.1 | 4 | 5% | 6 | i
COCCSc1ccccc1C(=O)NCC1CCCO1 (configuration not stated) | 1.2 | 1 | 5 | 2% | 2 | i
CCOC(=O)c1sc(NC(=O)C2CC2)cc1C | 1 | 1.1 | 4 | 3% | 0 | i
COCCNC(=O)CS(=O)(=O)Cc1nc(-c2ccc(C)cc2)oc1C | 1 | 1 | 7 | 4% | 4 | i
CNS(=O)(=O)c1cccc(C(=O)OC2CCCCC2=O)c1 (configuration not stated) | 1.1 | 0.99 | 4 | 11% | 28* | i
O=C(Nc1ccc(F)cc1)N(CCCN1CCOCC1)Cc1cc2cc3c(cc2[nH]c1=O)OCO3 | 2.7* | 1.1 | 7 | 11% | 27* | +
COc1ccc(-c2cc(C(F)(F)F)nc(SCC(N)=O)n2)cc1 | 3.7* | 1.1 | 9 | 11% | 13 | x
CCn1cc(C(=O)NCCc2ccccc2)c(=O)c2cc(F)c(N3CCN(C)CC3)cc21 | 1.6 | 1 | 0 | 4% | 4 | i
COc1ccc(C2Nc3ccccc3C(=O)N2Cc2ccco2)cc1COc1ccc(NC(C)=O)cc1 (configuration not stated) | 3.8* | 1.1 | 0 | 1% | 1 | x
COc1ccc(Cn2c3nc4ccccc4nc3c3c(=O)n(Cc4ccco4)cnc32)cc1 | 1.8 | 1.1 | 8 | 5% | 0 | i
CCCN1C(=O)c2cc(C(=O)NCCc3cccc(C)c3)ccc2C1O (configuration not stated) | 1.1 | 1.1 | 4 | 2% | 1 | i
CCOC(=O)c1cc2c(=O)n3ccccc3nc2n(CCCOC)c1=NC(=O)c1cccnc1 | 1.7 | 1.1 | 8 | 5% | 0 | i
O=C(NCc1ccccc1)N(Cc1nc2ccccc2c(=O)[nH]1)C1CCCC1 | 3.8* | 1 | 10 | 8% | 5 | x
Cc1ccc2cc3c(NC(=O)c4ccco4)nn(CC(C)C)c3nc2c1 | 3.9* | 1 | 2 | 3% | 3 | x
CCN(CC)C(=O)Oc1ccc2c(=O)c(-c3ccc(OC)cc3)c(C)oc2c1 | 1.2 | 1 | 7 | 6% | 11 | i
CCN(C)c1ccc(/C=N\n2nnnc2N)cc1 | 2.5* | 1.1 | 9 | 15% | 10 | i
COCCCNc1oc(-c2ccccc2F)nc1C#N | 2.1* | 1.1 | 4 | 2% | 0 | x
O=C(COC(=O)c1cc(=O)[nH]c2ccccc12)NC(=O)NC1CCCCC1 | 2* | 1.1 | 0 | 9% | 13 | i
Fc1ccc(-c2nc3nc4ccccc4nc3n2Cc2ccco2)cc1 | 1.4 | 1.1 | 2 | 4% | 8 | i
Cc1cc(-c2ccc(Cl)cc2)n2nc(N)nc2n1 | 3.6* | 1.1 | 4 | 2% | 0 | x
SMILES | Autofluor 339 | Abs 340nm | MK inhibit | NADH coupling | PMK inhibit | DPM-DC inhibit
c1csc(-c2ncc3ccccn23)c1 | 3.4* | 1.2 | 6 | 9% | 12 | x
COc1ccc(OC)c(CCNC(=O)CC2Oc3ccc(C)cc3NC2=O)c1 (configuration not stated) | 1.1 | 1 | 11 | 4% | 0 | i
COc1ccc2cc3cc(C(=O)Nc4ccccc4N4CCN(C)CC4)oc3nc2c1 | 1.1 | 1.1 | 3 | 6% | 14 | i
COc1cc(-c2nnc(CSc3nnc4nc(C)cc(C)n34)o2)cc(OC)c1OC | 1.4 | 1 | 4 | 7% | 16 | i
CC1(C)Nc2ccccc2N(CC(=O)N2CCCCC2)C1=O | 1.1 | 1 | 7 | 5% | 3 | i
CN1C(=O)c2ccccc2C(C(=O)O)C1c1cccc(F)c1 (configuration not stated) | 1 | 1 | 0 | 5% | 16 | i
